Laboratory results: the supplement of paper PMC6555819

The sequences below were run on PPARg DBDmut:RXRa IVT, anti-PPARg (DBD mutation: PPARg1 K132A/R137A, NR concentration 270 nM, RXRa partner concentration 90 nM) (assay: PBM binding z-score (relative to random genomic background probes); higher = stronger binding; sequences stand for … in GC…GCGATTGACAGCGTAGAATGAAGG).
Summary of the method: (§1)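 Probes were double-stranded and carried 34-nt variable regions with direct-repeat seeds, single-nucleotide variants, half-site ablations and random human genomic background sequences, printed on custom Agilent 4×180K protein-binding microarrays. Arrays were incubated 1 h with ligand-free nuclear receptor dimers in PBS pH 7.4, 2% milk, 0.02% Triton X-100, 1 mM DTT, 0.2 mg/mL BSA and 0.4 mg/ml salmon testes DNA. Antibodies against each partner (one per run) detected binding, and scanned fluorescence was regression-normalized. Binding z-scores use the random background probes as reference.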

Compared with CAAACTAGGACAAGAGGTCAAAGTCCGCTTCCCG, GGAACAAGGGCAAAGTTGATAGCATCTGTCGACG is lower in PBM binding z-score: 1.06 for the first, 0.621 for the second.

Going from ACTTACGGGTCAAAGAGGTTATAGCACGCGTATA to CCGACTGGGGCATAAGGTTACCAGAAGCCAGCCC, the PBM binding z-score falls from 1.03 to -1.29.

Going from ACTATTAGTTGAGACGAGAGCAACCGATAGGTTG to TCGAGTAGGTTAGTCAGGGCATTCAGCCAACATA, the PBM binding z-score falls from 0.442 to 0.0156.

Compared with TCGAGTAGGTGAGGGGCATTCAGAATGGCGTCGA, ATATGTAGGTTAAGGTTCATTCAGGTTGGTTCGC is higher in PBM binding z-score: -0.208 for the first, 4.12 for the second.

Compared with AGAATGAGGTTATTCGTAGATCAGGGAAGAAAGT, GCGACTGGGGCACAGCAGGTTACCATAAGGTTGG is lower in PBM binding z-score: 0.846 for the first, -0.331 for the second.

First: GGAACGCGGGCATTCGAGTTGATAGCATGGCGAT
Second: CCTACTGGGCTACGAAAGGTCATTGATTCAGTGA
The PBM binding z-score of the first is lower: -1.41 for the first, -0.45 for the second.

Going from ACTTACCGGTCAACGAGGTTATAGCACGCGTATA to CTCGAAAGGTCGTGCTCAGGTGAGGATACCAAAC, the PBM binding z-score falls from 0.959 to -0.368.

Going from GCTATGAGTTGAAAGGGCAACCGAATGATTCTCG to ATTTGTAGGTTAAGGGTCATTCAGGTTGGTTCGC, the PBM binding z-score rises from 0.0157 to 4.62.

First: TATTGTAGATCAAGCAGGTTAAGAAAGCCTGAGT
Second: CGTCATAGTTCAACTAAGGTAACGTAAAGCACGC
The PBM binding z-score of the first is higher: 0.542 for the first, 0.48 for the second.

First: TGTCAAAGTTCAAAGGTAACCTAAGTATCCACAC
Second: CGTCCATGGTCAGAGAGGTCAGTGAATGCCGAGT
The PBM binding z-score of the first is higher: 1.02 for the first, -0.938 for the second.

First: ACTCGGAGGACAAAGGTCAGAGGTACGCCAGTGA
Second: CTCGAAAGGTCGGTTTAGGTGAGTATACGGATAA
The PBM binding z-score of the first is lower: 0.61 for the first, 0.666 for the second.

First: TAGCCTAGGTCATGGGGGCCAGTATAGTGTCGGC
Second: ATCTCTAGGTAAAAGTTCAGGGAATCCCGAGGAT
The PBM binding z-score of the first is higher: 4.89 for the first, 1.02 for the second.

First: CTCGAAAGGTCGTGCTCAGGTGTGTATACCAAAC
Second: ACTTACGGGTCGACGAGGTTATAGCACGCGTATA
The PBM binding z-score of the first is higher: 0.571 for the first, 0.084 for the second.

First: AGTCAAAGTTCTCTAGGTAACGTAAGATTCAGCT
Second: AGAATGCGGTTATACGTAGATCAGGGAAGAAAGT
The PBM binding z-score of the first is higher: 0.928 for the first, -0.724 for the second.

Going from AGAATGAGGTTCAGATCAGGGAAACAGAATACAT to CCTACTGGGCCATCAGGTCACTGATATCAACGTT, the PBM binding z-score falls from 1.08 to -0.0281.

Compared with CGTCCAAGGTCAGCAGGTTAGTGAAAGCGACGTG, CGTCCAAGGTGAATGCTAGGTCAGTGAAAGCATT is lower in PBM binding z-score: -0.261 for the first, -0.677 for the second.

Compared with TGAATGAGGTTATAAGATCAGGGTACGTTGCAAA, TCTGCTAGCTCAACGATGGTCAGCTAATCTGCTA is lower in PBM binding z-score: 1.22 for the first, -0.717 for the second.

Compared with TCTTGTAGATCAAGCGGGTTAAGAAAGCCTGAGT, ATATGTAGGTTATTGGGTCATTCAGTTTGCGCAT is higher in PBM binding z-score: -0.333 for the first, 4.52 for the second.

Compared with ATCTCTAGGTAACCAGTTCAGTGAAAGAGAGGAC, TCTTGTAGACCAAGCAGGTTAAGAAAGCCTGAGT is lower in PBM binding z-score: 0.836 for the first, -0.0357 for the second.

First: CCTACTGGGCCATTCAGAGCTCATTGATCATATG
Second: AGAATGAGGTTATTAAGATCAAGGAATTGCGGTC
The PBM binding z-score of the first is lower: -0.435 for the first, 1.27 for the second.

What follows are sequences tested on PPARg DBDmut IVT, anti-PPARg (DBD mutation: PPARg1 K132A/R137A, NR concentration 270 nM) in the same assay as above.
Summary of the method: as §1

First: CAAACTAGGACAAGAGGTCAAAGTCCGCTTCCCG
Second: GGAACAAGGGCAAAGTTGATAGCATCTGTCGACG
The PBM binding z-score of the first is higher: 0.504 for the first, -0.078 for the second.

First: ACTTACGGGTCAAAGAGGTTATAGCACGCGTATA
Second: CCGACTGGGGCATAAGGTTACCAGAAGCCAGCCC
The PBM binding z-score of the first is higher: 1.26 for the first, -1.2 for the second.

Compared with ACTATTAGTTGAGACGAGAGCAACCGATAGGTTG, TCGAGTAGGTTAGTCAGGGCATTCAGCCAACATA is lower in PBM binding z-score: 0.157 for the first, -0.832 for the second.

First: TCGAGTAGGTGAGGGGCATTCAGAATGGCGTCGA
Second: ATATGTAGGTTAAGGTTCATTCAGGTTGGTTCGC
The PBM binding z-score of the first is lower: 0.0293 for the first, 3.24 for the second.

Compared with AGAATGAGGTTATTCGTAGATCAGGGAAGAAAGT, GCGACTGGGGCACAGCAGGTTACCATAAGGTTGG is lower in PBM binding z-score: 0.521 for the first, -0.666 for the second.

Going from GGAACGCGGGCATTCGAGTTGATAGCATGGCGAT to CCTACTGGGCTACGAAAGGTCATTGATTCAGTGA, the PBM binding z-score rises from -1.44 to 0.321.

Going from ACTTACCGGTCAACGAGGTTATAGCACGCGTATA to CTCGAAAGGTCGTGCTCAGGTGAGGATACCAAAC, the PBM binding z-score falls from 1.45 to 0.176.

Going from GCTATGAGTTGAAAGGGCAACCGAATGATTCTCG to ATTTGTAGGTTAAGGGTCATTCAGGTTGGTTCGC, the PBM binding z-score rises from -0.588 to 2.85.

Going from TATTGTAGATCAAGCAGGTTAAGAAAGCCTGAGT to CGTCATAGTTCAACTAAGGTAACGTAAAGCACGC, the PBM binding z-score rises from 0.816 to 1.14.

Going from TGTCAAAGTTCAAAGGTAACCTAAGTATCCACAC to CGTCCATGGTCAGAGAGGTCAGTGAATGCCGAGT, the PBM binding z-score falls from 0.289 to -0.643.

First: ACTCGGAGGACAAAGGTCAGAGGTACGCCAGTGA
Second: CTCGAAAGGTCGGTTTAGGTGAGTATACGGATAA
The PBM binding z-score of the first is higher: 0.441 for the first, 0.13 for the second.

Compared with TAGCCTAGGTCATGGGGGCCAGTATAGTGTCGGC, ATCTCTAGGTAAAAGTTCAGGGAATCCCGAGGAT is lower in PBM binding z-score: 4.09 for the first, 1.51 for the second.

Going from CTCGAAAGGTCGTGCTCAGGTGTGTATACCAAAC to ACTTACGGGTCGACGAGGTTATAGCACGCGTATA, the PBM binding z-score rises from -0.156 to 0.394.

First: AGTCAAAGTTCTCTAGGTAACGTAAGATTCAGCT
Second: AGAATGCGGTTATACGTAGATCAGGGAAGAAAGT
The PBM binding z-score of the first is higher: 0.591 for the first, -0.259 for the second.

Going from AGAATGAGGTTCAGATCAGGGAAACAGAATACAT to CCTACTGGGCCATCAGGTCACTGATATCAACGTT, the PBM binding z-score falls from 0.118 to -0.141.

First: CGTCCAAGGTCAGCAGGTTAGTGAAAGCGACGTG
Second: CGTCCAAGGTGAATGCTAGGTCAGTGAAAGCATT
The PBM binding z-score of the first is lower: -0.686 for the first, -0.549 for the second.

Going from TGAATGAGGTTATAAGATCAGGGTACGTTGCAAA to TCTGCTAGCTCAACGATGGTCAGCTAATCTGCTA, the PBM binding z-score falls from 0.612 to -0.143.

Going from TCTTGTAGATCAAGCGGGTTAAGAAAGCCTGAGT to ATATGTAGGTTATTGGGTCATTCAGTTTGCGCAT, the PBM binding z-score rises from -0.182 to 3.64.

Compared with ATCTCTAGGTAACCAGTTCAGTGAAAGAGAGGAC, TCTTGTAGACCAAGCAGGTTAAGAAAGCCTGAGT is lower in PBM binding z-score: 0.902 for the first, -0.21 for the second.

Going from CCTACTGGGCCATTCAGAGCTCATTGATCATATG to AGAATGAGGTTATTAAGATCAAGGAATTGCGGTC, the PBM binding z-score rises from -0.6 to 0.466.
